# In the library only some 1.3% were active in any assay of this set; here they are far more common.
# PKM2 act: increases activity of human pyruvate kinase M2; P14618; purified PKM2, Kinase-Glo ATP luminescence, activation; response scale: 0% is enzyme alone, no compound; Potency, µM (titrated, usually from 57.5 µM), hits mostly activators; 0.34% of 260,000 active; AID 1631; active means well fitted activation curve with a large enough effect; inconclusive means small, poorly fitted or top-dose-only effect; inactive means no such curve, though single readings can be large or run the other way; further: nearly all actives have a fitted effect of over 55% in size
#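 ATP formation by purified human PK-M2, quantified via coupled luciferase luminescence after 1 h at room temperature with 0.1 mM ADP and 0.5 mM PEP final.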
# TSG101-PTAP inh: blocks PTAP/TSG101 interaction to inhibit HIV-1 budding | 340,000 tested, under 10 active | Fluorescence polarization, FITC-PTAP peptide / Tsg101 binding | Potency, µM (series often up to 115 µM), actives largely listed as inhibitors; active means well fitted inhibition curve with a large enough effect in the main read-out, with a control signal flat, not every such curve was filed as active; inconclusive means small, poorly fitted or top-dose-only effect, or effect the other way, or a change in a side signal; inactive means no such curve, though single readings can be large or run the other way
#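 Tsg101 binding domain (10 uM final) was mixed with compound and a FITC-labeled PTAP peptide (50 nM final) in HEPES pH 7.5 buffer with NaCl, Tween 20, EDTA and TCEP; fluorescence polarization was read after 20 min at r.t.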
# TRPML1 blocker: inhibitors of human TRPML1 channel; Q9GZU1; TRPML1-inducible cells, Ca2+ dye fluorescence, FDSS; stronger effect = lower value; inhibition of EC80 agonist-evoked calcium signal; activity change, negative = inhibition, % (test concentration not listed); 0.02% of 390,000 active; AID 624415; in the data active means activity change below about -50%; inconclusive means between about -30% and that limit;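 further: stimulus is agonist 54-4 at its EC80 concentration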
# Target sequence (Q9GZU1 whole entry, looked up): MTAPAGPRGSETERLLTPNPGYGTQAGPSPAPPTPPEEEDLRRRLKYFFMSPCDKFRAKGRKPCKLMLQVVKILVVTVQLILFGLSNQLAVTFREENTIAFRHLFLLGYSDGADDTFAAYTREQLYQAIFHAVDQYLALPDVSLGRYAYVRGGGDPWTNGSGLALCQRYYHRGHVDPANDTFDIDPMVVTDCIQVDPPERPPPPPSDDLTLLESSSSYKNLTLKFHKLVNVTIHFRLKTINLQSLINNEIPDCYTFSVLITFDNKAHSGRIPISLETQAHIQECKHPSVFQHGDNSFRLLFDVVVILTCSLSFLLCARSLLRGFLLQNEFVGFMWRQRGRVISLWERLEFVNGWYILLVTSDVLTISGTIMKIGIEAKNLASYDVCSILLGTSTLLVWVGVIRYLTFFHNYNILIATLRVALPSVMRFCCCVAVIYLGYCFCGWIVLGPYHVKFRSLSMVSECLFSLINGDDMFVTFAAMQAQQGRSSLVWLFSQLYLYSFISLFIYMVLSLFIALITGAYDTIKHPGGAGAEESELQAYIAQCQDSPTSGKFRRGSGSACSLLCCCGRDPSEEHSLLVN
#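 Calcium fluorescence in TRPML1-DL cells induced overnight with Tet: a 110 s read after compound pin addition, then a 110 s antagonist read after challenge with 54-4 at 4 uM final (EC80).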
# IL-2 act: activators of IL-2 | IL-2 activation reporter assay, cell-based qHTS; stimulated with anti-CD3/CD4/CD28 beads; in transgenic mouse T cells | activation, % (series mostly up to about 46 µM) | 0.065% of 360,000 active
#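 Readout: EGFP and DsRed signals by fluorescent plate cytometry. Unstimulated transgenic mouse T cells received compound 60 min before antibody-bead stimulation, then incubated 18 h at 37 degrees C.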
# TRPML1 ag: human mucolipin-1 channel agonism; Q9GZU1; TRPML1-expressing cells, Ca2+ dye fluorescence, FDSS; 0.12% of 410,000 active; activation, % (test concentration not listed)
#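 Agonist activity was taken from a 110 s kinetic Ca2+ dye read on the FDSS after pinning compounds onto TRPML1-DL cells. The cells were seeded at 1,500/well with Tet inducer, incubated about 16 h, then dye-loaded at room temperature.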
# BRCA1 expr act: activators of BRCA1 expression | MCF7-BRCA1-FFLuc reporter, luminescence, 48 h; response scale: scaled: vehicle 0%, 10 µM genistein 100% | Potency, µM (top dose mostly 46.1 µM), actives largely listed as activators | 1.1% of 380,000 active | AID 624202; active means well fitted activation curve with a large enough effect; inconclusive means small, poorly fitted or top-dose-only effect; inactive means no such curve, though single readings can be large or run the other way; further: nearly all actives have a fitted effect of over 80% in size
#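 Luminescence from a BRCA1-driven firefly luciferase in MCF7 cells was the read-out, taken 15 min after substrate addition following 48 h compound exposure at 37 °C. Data were normalized to a 10 microM genistein control and DMSO vehicle.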
# Hits are given with their value; i = inactive; ? = inconclusive; nt = not tested or not shown; [ ] = dose if it differs, or a comment. Unless noted, no stated cut-off is given here; in the data, active means activation above about 50%; inconclusive means mostly about 30% to 49%; inactive means weaker than that.
SMILES,PKM2 act,TSG101-PTAP inh,TRPML1 blocker,IL-2 act,TRPML1 ag,BRCA1 expr act
CCOC(=O)c1c(C)oc2ncnc(Nc3cc(Cl)ccc3OC)c12,nt,nt,i,nt,i,nt
COc1ccccc1CNC(=O)Cc1ccccc1,i,i,i,i,i,11µM
c1ccc2oc(-c3ccn[nH]3)cc2c1,i,i,i,i,i,4.5µM
CCSc1nnc(Nc2ccc(C)cc2)s1,i,i,i,i,i,10µM
Cc1cc(C)c2[nH]c(=O)c(C(c3nnnn3C(C)(C)C)N3CCN(C(=O)c4ccco4)CC3)cc2c1 (stereo not given),11µM,i,i,i,i,i
CCC1CCCCN1Cc1nc2c(c(=O)n(C)c(=O)n2C)n1Cc1c(F)cccc1Cl (stereo not given),nt,nt,nt,nt,i,i
CCN1/C(=C/C=C/c2oc3ccc(-c4ccccc4)cc3[n+]2CC)Oc2ccc(-c3ccccc3)cc21,i,?,i,?,80,i
c1ccc(CSc2nnc(C3CCNCC3)o2)cc1,nt,nt,i,nt,i,nt
Clc1ccc(COn2nnc3ccccc32)c(Cl)c1,i,i,i,i,i,5.6µM
O=c1c(O)c(-c2cccs2)oc2ccccc12,i,i,i,i,55,i
CN(C)C(=O)c1ccc(COc2ccccc2Br)o1,i,i,i,i,i,10µM
COc1ccc2ccccc2c1/C=N/Nc1ccc(Cl)c(C(=O)O)c1,i,i,i,i,i,i
O=[N+]([O-])c1cccc(/C=N/N2CCN(Cc3ccccc3)CC2)c1,i,i,i,i,i,12.6µM
CCN(CC)c1ccc(/C=C(\C#N)C(=O)c2ccc(Br)cc2)cc1,i,?,i,?,79.2,i
Cc1ccc(S(=O)(=O)N2CCc3cc4c(cc3C2C)OCCCO4)cc1 (stereo not given),nt,i,i,i,i,i
Cc1nn(CC(=O)N2CCN(c3ccccc3)CC2)c(=O)c2cc3cc(F)ccc3n12,nt,nt,i,nt,i,nt
O=c1c(O)c(-c2cccs2)oc2ccc(Cl)cc12,i,i,i,i,59,i
Cc1occc1C(=O)NNC(=O)c1ccccc1C(=O)O,i,i,i,i,i,10µM
NS(=O)(=O)c1cccc(NC(=O)CCSc2ccccc2Cl)c1,i,i,i,i,i,10µM
O=C(NC1CC(=O)N(c2ccccc2)C1)c1ccc(S(=O)(=O)N2CCCC2)cc1 (stereo not given),nt,nt,?,nt,i,nt
O=C(CSc1ncccc1C(=O)O)c1cccc(C(F)(F)F)c1,i,i,i,i,i,15.8µM
C[C@@H]1C[C@H]2[C@@H]3CCC4=CC(=O)C=C[C@]4(C)[C@@]3(F)C(O)C[C@]2(C)[C@@]1(O)C(=O)CO (stereo not given in full),nt,nt,nt,nt,i,i
Nc1c(Br)cc(Br)c2cccnc12,nt,nt,i,nt,i,i
O=S1(=O)CCOC[C@H](c2ccccc2)N1Cc1ccc(Cl)c(Cl)c1,nt,nt,nt,nt,i,nt
C=C1C=C(C(F)F)n2ncc(C(=O)NCCc3ccc(Cl)cc3)c2N1,nt,nt,nt,nt,i,i
SMILES,PKM2 act,TSG101-PTAP inh,TRPML1 blocker,IL-2 act,TRPML1 ag,BRCA1 expr act
CCNc1nc(NCc2ccco2)c2ccccc2n1,nt,nt,nt,nt,72,i
CCOc1ccccc1NC(=O)c1nc(SCc2ccccc2F)ncc1Cl,nt,nt,nt,nt,i,i
Cc1cccc(C)c1OCc1nc2c3cnn(-c4ccccc4Br)c3ncn2n1,nt,nt,i,nt,i,nt
O=C(Nc1ccc2c(c1)OCO2)c1ccccc1,i,i,i,i,i,?
O=C(Cc1ccccc1)N/N=C/c1ccc2c(c1)OCO2,nt,i,i,i,i,1.26µM
CSc1ccccc1NC(=O)c1cc(-c2ccc3c(c2)OCO3)on1,i,i,i,i,i,i
CS(=O)(=O)c1ccc(C(=O)OCC(=O)NCC2CCCO2)cc1[N+](=O)[O-] (stereo not given),nt,nt,nt,nt,i,i
COC(=O)[C@@H](NC(=O)N1CCc2nc(-c3ccc(OC)cc3C)c3c(c2C1)CO[C@@H](c1ccccc1)C3)C(C)C,i[11.5 µM],nt,nt,nt,nt,nt
CN(C)/C=C1\N=C(c2ccccc2)OC1=O,i,i,i,i,i,i
CSc1nc2c([nH]c3ccccc32)c(=O)n1-c1ccc(C)cc1,nt,nt,i,nt,i,i
COc1ccc2cc(C(=O)NCc3ccccc3)[nH]c2c1,nt,i,i,i,i,i
COc1ccc(-c2noc(-c3cccnc3)n2)cc1OC,i,i,i,i,i,7.9µM
OC(c1ccccc1)(c1nc(-c2ccc3c(c2)OCO3)cs1)C(F)(F)F (stereo not given),nt,nt,nt,i,i,i
OC(c1ccc(F)cc1)c1nc(-c2cc3ccccc3o2)cs1 (stereo not given),nt,nt,nt,i,i,1.8µM
COc1cccc(CNC(=O)C2CCN(Cc3cc4ccccc4n3Cc3ccc(C)cc3)CC2)c1,nt,nt,i,nt,i,nt
CC(C)(CC(=O)OCC(=O)Nc1ccc(F)c(Cl)c1)CC1=NS(=O)(=O)c2ccccc2N1,nt,nt,i,nt,i,i
COc1ccc(CNc2nc3ccccc3n2C)c(O)c1,i,i,i,i,i,1.6µM
Cc1cccc(-c2nnc(-c3cccc(NC(=O)Cc4cccs4)c3)o2)c1,i,i,i,i,i,13µM
Cc1cccc(N(C)C(=O)c2cc3c(=O)oc4ccc(C)cc4c3s2)c1,nt,nt,i,nt,i,i
CCc1cccc(NC(=O)C2CCN(C(=O)c3cnn(-c4ccccc4)c3-n3cccc3)CC2)c1,nt,nt,i,nt,i,i
O=C1CC(c2ccccc2)=Nc2ccc(Br)cc2N1,i,i,i,i,i,i
CCCc1nc2ccc(C)cn2c1Cc1ccccc1,nt,nt,nt,i,i,?
CCOc1ncccc1C(=O)NCc1ccccc1F,i,i,i,i,i,i
N/C(=N\C(=S)Nc1ccc2c(c1)OCO2)c1ccccc1,nt,nt,nt,i,i,4.47µM
COc1ccc2nc(Cl)c(C3CC(c4ccco4)=NN3C(=O)CCCC(=O)O)cc2c1 (stereo not given),22µM,i,i,i,i,i
SMILES,PKM2 act,TSG101-PTAP inh,TRPML1 blocker,IL-2 act,TRPML1 ag,BRCA1 expr act
COc1cccc(CC(=O)N2CCC(n3nccc3NC(=O)C3CC3)CC2)c1,i,i,i,i,i,i
Cc1ccc2c(c1)NC(=O)CC(c1ccccc1)=N2,i,i,i,i,i,10µM
C/C(=N\Nc1ccc(Cl)c(C(=O)O)c1)c1cccc([N+](=O)[O-])c1,i,i,i,i,i,14µM
CC(C)C(NC(=O)C1CCCCC1)C(=O)Nc1ccc2c(c1)OCCO2 (stereo not given),i,i,i,i,i,4.5µM
Cc1ccccc1-c1nc(Cc2ccccc2)no1,i,i,i,i,i,10µM
C/C(=N/OCc1ccc(Br)cc1)c1ccccn1,i,i,i,i,i,3.5µM
CCN1CCN(S(=O)(=O)c2ccc(Cl)c(C(=O)Nc3ccccc3N3CCCCC3)c2)CC1,nt,i,i,i,100,i
O=C(Nc1ccc2ncccc2c1)c1ccccc1Br,i,i,i,i,i,7.08µM
O=C(C[n+]1cccc(Cl)c1)c1ccc(F)cc1,nt,nt,nt,nt,i,i
COc1ccc(Cl)cc1NC(=O)CN(C)C(=O)c1ccc(N2CCCCC2)c([N+](=O)[O-])c1,nt,i,i,i,61.4,i

# High-throughput results (PubChem)
